Laboratory results: PubChem BioAssay (NCI)
“And” between values parts separate entries of the source, which are not always exact repeats. Equal entries are not always repeated. This is part of a sample that, as a whole, favours compounds with a hit. Of some 83,000 tested, about 20% had one in any assay.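 Results are percent growth after 48 hours of single-concentration exposure. 100 means growth as in untreated cells, lower positive values show inhibition; negative values down to -100 show cell death.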 Values without a mark were called inactive. The source made the active and inactive calls. How the source made its calls: active means growth percent below 10; inactive means the rest.

Tests used:
Test in all cases: NCI-60 one-dose screen, 48 h (100 = growth as untreated, 0 = no growth, -100 = all killed)
Conditions in all cases: 10 µM
RPMI-8226 leukemia = test system: RPMI-8226 leukemia
OVCAR-8 ovarian = test system: OVCAR-8 ovarian
OVCAR-5 ovarian = test system: OVCAR-5 ovarian
OVCAR-4 ovarian = test system: OVCAR-4 ovarian
IGROV1 ovarian = test system: IGROV1 ovarian
OVCAR-3 ovarian = test system: OVCAR-3 ovarian
HS 578T breast = test system: HS 578T breast
NCI/ADR-RES ovarian = test system: NCI/ADR-RES ovarian
T-47D breast = test system: T-47D breast
BT-549 breast = test system: BT-549 breast
MDA-MB-435 melanoma = test system: MDA-MB-435 melanoma
SW-620 colon = test system: SW-620 colon
HCT-116 colon = test system: HCT-116 colon
HCC-2998 colon = test system: HCC-2998 colon
KM12 colon = test system: KM12 colon
MCF7 breast = test system: MCF7 breast
MDA-MB-468 breast = test system: MDA-MB-468 breast
SK-OV-3 ovarian = test system: SK-OV-3 ovarian

| Compound | growth (RPMI-8226 leukemia) | growth (OVCAR-8 ovarian) | growth (OVCAR-5 ovarian) | growth (OVCAR-4 ovarian) | growth (IGROV1 ovarian) | growth (OVCAR-3 ovarian) | growth (HS 578T breast) | growth (NCI/ADR-RES ovarian) | growth (T-47D breast) | growth (BT-549 breast) | growth (MDA-MB-435 melanoma) | growth (SW-620 colon) | growth (HCT-116 colon) | growth (HCC-2998 colon) | growth (KM12 colon) | growth (MCF7 breast) | growth (MDA-MB-468 breast) | growth (SK-OV-3 ovarian) |
| --- | --- | --- | --- | --- | --- | --- | --- | --- | --- | --- | --- | --- | --- | --- | --- | --- | --- | --- |
| COC[C@@H](CC(C)C)N=C1N/C(=C\c2ccc3ncsc3c2)C(=O)N1C | 3.65% (active) | 17.6% | -6.76% (active) | 29.3% | 9.21% (active) | 3.27% (active) | 15.4% | 0.43% (active) | -7.71% (active) | 7.17% (active) | 22.1% | 2.99% (active) | 14.5% | 5.06% (active) | 9.52% (active) |  |  |  |
| Clc1ccc(/C=N/Nc2ncnc3sc4c(c23)CCN(Cc2ccccc2)C4)cc1 | 14% | -56.2% (active) | -18.8% (active) | -75.9% (active) | 34.4% | -79.9% (active) | -11% (active) | -55.2% (active) | -0.297% (active) | -6.23% (active) | -45.3% (active) | -74% (active) | -93.5% (active) | 19.8% | -26.9% (active) | -47.5% (active) | -62.4% (active) |  |
| COc1cccc(C(N)=Nc2ccc(OCCCCCCn3cncn3)cc2)c1 | 16% |  | 28.2% | 60.7% | 31.4% | 16.2% | 26.4% | 13.5% | 46.1% | 20.5% |  | 38.1% |  | 18.5% | 18.6% | 19.2% |  | 29.6% |
| CCCCCc1ccc(S(=O)(=O)Nc2cc(-c3csc(N(C)C(C)=O)n3)ccc2N2CCN(C)CC2)cc1 | -9.26% (active) | 36% | 68% | 11.6% | 48% | 60.2% | 28.7% | 32.7% | -33.4% (active) | 48.6% | 25.4% |  | -84.7% (active) | 20.8% | 46.3% | 4.08% (active) | 14.1% |  |
| CN1CCc2c(sc3ncnc(N/N=C/c4cn(-c5ccccc5)nc4-c4ccc(Br)cc4)c23)C1 | 35.8% | 4.42% (active) |  | 51.4% | 56.7% | 4.8% (active) | 70.1% | 8.08% (active) | 74.2% | 83.4% | 66.1% | 11% | 1.25% (active) | 27.1% | 44.9% | -3.07% (active) |  | 107% |
| O=C(Nc1ccc(I)cc1)Nc1nc2ccc([N+](=O)[O-])cc2s1 | -71.7% (active) | -76.1% (active) |  | -77.3% (active) | -95.7% (active) | -92% (active) | -64.9% (active) |  | -85.9% (active) | -99.6% (active) | -96.1% (active) | -80.4% (active) | -100% (active) | -95.6% (active) | -93.3% (active) | -93.6% (active) | -97.2% (active) | -69.9% (active) |
| Cc1nn(-c2ccccc2)c2ncn(CC(=O)N/N=C/c3c[nH]c4ccccc34)c(=O)c12 | 73.2% | 89.1% |  | 83.2% | 106% | 84.3% | 72.7% | 101% | 83.2% | 99.4% | 94.9% | 95.4% | 82.5% | 114% | 92.4% | 68.7% | 102% | 106% |
| CC1(c2ccccc2)NC(=O)N(CC(=O)Nc2ccc(C(=O)/C=C/C=C/c3ccccc3)cc2)C1=O (stereo not given) |  | 45% | 84.1% | 68.7% | 86.5% | 47.1% | 57.6% | 82.7% | 17% | 38.9% | 37.1% | 48.3% | 27.1% | 87.2% | 21% | 3.54% (active) | 3.2% (active) |  |
| Cc1ccc(C(=O)NCCCNc2nc(Nc3ccc(N4CCN(C)CC4)cc3)nc3ccsc23)cc1 | 10.1% | 29.2% |  | 39.6% | 69.2% | 31% | 66.9% | 46.5% | 4.51% (active) | 65.4% | 43.9% | 31.6% | 9.28% (active) | 43.7% | 37.2% | 16.6% | 45.4% | 92.9% |
| O=C(c1ccccc1)n1ccc(-c2cc3cc(Br)ccc3oc2=O)n1 | 24.6% | 22.5% |  | 26.2% | 16% | 38.8% | 48.5% | -2.98% (active) | 1.35% (active) | 39.2% | 48.9% | 45.8% | 16% | 17% | 27.9% | -8.53% (active) | -25.9% (active) | 12.5% |
| O=C1Nc2ccc(Cl)cc2/C1=C/c1ccc(OCc2ccc(Br)cc2F)cc1 | 44.7% | 5.33% (active) |  | -20.5% (active) | 39.2% | 0.51% (active) | -0.705% (active) | 13.1% | 10.1% | 81.9% | 60.2% | 23.6% | -10.8% (active) | 77.5% | 59.1% |  | 92.6% and 48.8% | 25.1% |
| COc1ccc2[nH]c(O)c(N=NC(=O)COc3ccc(NC(=O)Nc4ccc(Cl)cc4)cc3)c2c1 | 32.1% | -28.6% (active) | 48% | -21.6% (active) | 68.8% | -30.6% (active) | 22.8% | 102% | 83.8% | 76% | -52% (active) | 4.49% (active) | -33.8% (active) | -14.3% (active) | 4.25% (active) | 1.75% (active) | -52.3% (active) |  |
| CN(C(=O)c1ccc(C(F)(F)F)cc1C(F)(F)F)c1sc2c(c1C#N)CCC(=O)C2 | 14.3% | 82.2% |  | 59.3% | 97.6% | 29.7% | 69.4% | 55% | 1.04% (active) | 20.8% | 101% |  | 25.2% | 94.4% | 74.3% | 85.8% | 51.9% | 85.9% |
